ChEMBL document CHEMBL1201862, “PubChem BioAssay data set” (2004)
Out of some 400,000 compounds screened, about 2,100 (0.53%) were called active. About 14% were inconclusive and are not listed. How the calls were made is not given here. This excerpt belongs to a sample that is enriched for actives.

Biological target: Ataxin-2 (Homo sapiens) (UniProt Q99700)
Assay: qHTS for Inhibitors of ATXN expression.
Format: functional

Ataxin-2 (Homo sapiens), sequence (Q99700 whole entry): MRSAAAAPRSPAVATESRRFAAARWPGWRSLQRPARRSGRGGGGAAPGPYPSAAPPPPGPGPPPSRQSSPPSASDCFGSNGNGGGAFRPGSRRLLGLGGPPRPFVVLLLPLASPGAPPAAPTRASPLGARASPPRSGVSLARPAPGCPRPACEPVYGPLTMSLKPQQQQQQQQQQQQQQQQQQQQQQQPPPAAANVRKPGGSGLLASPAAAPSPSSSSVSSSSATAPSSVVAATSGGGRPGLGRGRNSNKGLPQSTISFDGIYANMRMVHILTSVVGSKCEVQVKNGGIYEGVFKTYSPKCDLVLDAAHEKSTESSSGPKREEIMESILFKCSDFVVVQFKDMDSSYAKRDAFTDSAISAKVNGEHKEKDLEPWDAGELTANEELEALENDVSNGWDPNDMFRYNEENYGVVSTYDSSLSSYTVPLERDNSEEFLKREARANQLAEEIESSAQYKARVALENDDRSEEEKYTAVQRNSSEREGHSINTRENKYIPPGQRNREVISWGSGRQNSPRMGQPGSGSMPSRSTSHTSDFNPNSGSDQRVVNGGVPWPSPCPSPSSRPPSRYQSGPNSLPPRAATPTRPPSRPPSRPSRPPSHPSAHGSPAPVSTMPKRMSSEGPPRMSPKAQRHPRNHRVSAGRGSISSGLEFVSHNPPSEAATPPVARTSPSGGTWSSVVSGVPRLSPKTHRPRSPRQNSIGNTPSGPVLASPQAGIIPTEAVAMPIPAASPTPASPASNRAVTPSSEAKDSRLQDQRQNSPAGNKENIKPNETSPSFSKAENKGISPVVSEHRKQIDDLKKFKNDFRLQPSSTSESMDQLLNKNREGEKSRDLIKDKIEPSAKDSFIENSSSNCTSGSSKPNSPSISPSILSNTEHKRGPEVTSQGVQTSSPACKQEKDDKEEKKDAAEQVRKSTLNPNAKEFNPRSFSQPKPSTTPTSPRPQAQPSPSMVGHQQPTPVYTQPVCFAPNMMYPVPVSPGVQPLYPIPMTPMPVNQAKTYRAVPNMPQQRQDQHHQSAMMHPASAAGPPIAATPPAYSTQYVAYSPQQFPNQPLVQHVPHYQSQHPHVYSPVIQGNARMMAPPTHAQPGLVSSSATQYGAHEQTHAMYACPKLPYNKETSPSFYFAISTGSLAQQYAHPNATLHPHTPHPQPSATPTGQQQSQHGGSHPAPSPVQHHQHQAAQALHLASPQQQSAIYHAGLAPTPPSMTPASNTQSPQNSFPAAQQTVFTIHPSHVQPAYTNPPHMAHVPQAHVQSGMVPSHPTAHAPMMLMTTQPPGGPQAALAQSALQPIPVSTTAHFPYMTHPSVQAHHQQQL

Row | Structure (SMILES) | Potency
1 | Cn1c(N)c(C(=O)CN2CCc3ccccc3C2)c(=O)n(C)c1=O | inactive
2 | CCOC(=O)Cn1cc(/C=N/NC(=O)c2cc3ccccc3o2)c2ccccc21 | inactive
3 | O=C(NCCCN1CCN(c2ccc(F)cc2)CC1)c1ccc2nc(Cc3ccccc3)oc2c1 | 20 µM (active)
4 | CCOC(=O)c1cnn2c(O)cc(C)nc12 | inactive
5 | COc1cc2c(cc1OC)CN(S(=O)(=O)c1ccccc1F)CC2 | inactive
6 | CC(=O)N1CCC(=NNc2ncc(C(F)(F)F)cc2Cl)CC1 | inactive
7 | COC(=O)c1scc(C)c1S(=O)(=O)Nc1ccc(C)cc1 | inactive
8 | COc1ccc(-c2cnc(C(N)=O)c(O)n2)cc1 | inactive
9 | Cn1c(COc2ccc(C(=O)O)cc2)nc2ccccc21 | inactive
10 | COc1cc(C(CCN2CCCC(C)C2)c2c(OC)cc(OC)c3c(-c4ccccc4)cc(=O)oc23)cc(OC)c1OC (configuration not stated) | 31.6 µM (active)
11 | O=C1C2C(c3ccccc3)CC=CC2[C@H](c2ccc(C(F)(F)F)cc2)N1Cc1ccccc1 (some centres not stated) | 15.8 µM (active)
12 | COc1ccc(NC(=S)N(CCCN2CCCC2)Cc2cccn2Cc2ccc(Cl)cc2)cc1Cl | 39.8 µM (active)
13 | CC(=O)N1CCCc2cc(S(=O)(=O)N3CCCC(C(=O)N4CCN(c5cccc(Cl)c5)CC4)C3)ccc21 (configuration not stated) | 39.8 µM (active)
14 | COc1ccc(CCNc2ncnc3c2oc2ccccc23)cc1OC | 31.6 µM (active)
15 | Cc1cc(NCCCCO)n2c(nc3ccccc32)c1C#N | inactive
16 | O=C(c1ccc2nc(-c3ccccc3)c(-c3ccccc3)nc2c1)N1CCCCC1 | inactive
17 | C=CC[C@@H](Cc1ccc(F)cc1)C(=O)OC[C@H]1CCCN1C(=O)[C@@H](CC=C)CC(=O)N(CCO)Cc1ccccc1 | 39.8 µM (active)
18 | COc1ccc(OC)c(C=Cc2ccc([N+](=O)[O-])cc2)c1 | inactive
19 | O=S(=O)(Nc1nc2n(n1)C(c1ccc(F)cc1)C=C(c1ccccc1)N2)c1ccc(Cl)cc1 (configuration not stated) | inactive
20 | Cc1ccc(CNC(=O)CN(c2ccc(C(C)C)cc2)S(=O)(=O)c2c(C)n[nH]c2C)cc1 | 35.5 µM (active)
21 | O=C(Cn1cc(/C=C\[N+](=O)[O-])c2ccccc21)Nc1ccccc1 | 35.5 µM (active)
22 | Cc1ccc(NC(=O)N(CCC#N)Cc2ccccc2)cc1 | inactive
23 | CN(CC(=O)Nc1ccccc1Sc1ccccc1)C1CCCCC1 | inactive
24 | C=CCSc1nc2ccccc2n2cnnc12 | 39.8 µM (active)
25 | CCN(CC)S(=O)(=O)c1cccc(-c2nnc(SCC(N)=O)n2C)c1 | inactive
26 | COc1ccc(C(CNC(=O)COc2c(C)cc(C)cc2C)N2CCOCC2)cc1 (configuration not stated) | inactive

Row | Structure (SMILES) | Potency
27 | O=C(c1ccccc1)c1ccc(OCC(O)CNCc2ccc(F)cc2)cc1 (configuration not stated) | inactive
28 | COc1ccc(-c2cc(CNC(=O)CCl)on2)cc1 | 15.8 µM (active)
29 | COc1cc(NC(=O)c2sc3ncn(CC(=O)N4CCC(C)CC4)c(=O)c3c2C)cc(OC)c1OC | inactive
30 | CCN(CC)C(=O)c1cccc(-c2csc(C(C)(O)c3ccc(OC)cc3)n2)c1 (configuration not stated) | 15.8 µM (active)
31 | CCN(CC)Cc1c(O)ccc2cc(-c3nc4ccccc4n3C)c(=O)oc12 | inactive
32 | Cc1cccc(N2C(=O)CC(NNc3nc4ccccc4s3)C2=O)c1 (configuration not stated) | inactive
33 | Cc1[nH]c2ccccc2c1/C=N/Nc1ccc([N+](=O)[O-])cc1 | inactive
34 | O=S(=O)(c1ccc(F)cc1)N(CC(O)Cn1c2ccccc2c2ccccc21)c1ccccc1 (configuration not stated) | 22.4 µM (active)
35 | Nc1c(C(=O)NCCN2CCOCC2)c2nc3ccccc3nc2n1CCc1ccccc1F | inactive
36 | Cc1ccc(S(=O)(=O)Nc2ccccc2/C=N/c2nc3ccccc3n2C)cc1 | inactive
37 | CNCCCOc1ccc(C)cc1OC | inactive
38 | CNC(=O)c1sc(N2N=C3/C(=C/c4ccccc4)CCCC3C2c2ccccc2)nc1C (configuration not stated) | inactive
39 | COc1ccc(C2CC(c3ccc4ccccc4c3)=NN2C(=O)CNC2CCCCC2)cc1 (configuration not stated) | 39.8 µM (active)
40 | CN(C)c1ccc(N=Nc2nc3ccccc3n2C)cc1 | inactive
41 | O=c1ccc2cc(O)c(O)cc2o1 | inactive
42 | COc1cc(CCNC2=CC(=O)c3ncccc3C2=O)ccc1O | 16.8 µM (active)
43 | COc1cccc(OC)c1C(=O)Nc1ccc(Br)c(C(=O)c2ccccc2)c1 | inactive
44 | CCOC1=C2CN(S(=O)(=O)c3ccc(C)cc3)[C@H](c3cccc4ccccc34)C[C@H]2C(C#N)(C#N)C(C#N)(C#N)C1 | 12.6 µM (active)
45 | Cc1cccc(-n2c(=O)c(C#N)cc3c(=O)n4ccccc4nc32)c1 | inactive
46 | COc1ccc2cc(-c3nc4ccc(C(=O)O)cc4[nH]3)c(=O)oc2c1 | inactive
47 | CCOC(=O)c1c(-c2ccccc2)oc2ccc(OCC(O)CNCCN(C)C)cc12 (configuration not stated) | inactive
48 | CC/N=C1/S/C(=C/c2ccc(-c3ccc(F)cc3)o2)C(=O)N1CC | inactive
49 | O=C(Cc1ccccc1)NCc1nnc(S)n1-c1ccc(Br)cc1 | inactive
50 | CC(=O)Nc1ccc(S(=O)(=O)NCCc2cn3nc(C)c(C)nc3n2)cc1 | inactive
51 | COc1ccc2c(c1)c(=Cc1ccc(N(C)C)cc1)c1cc(-c3ccccc3)[n+](C)n12 | 17.8 µM (active)
52 | CCOCCCn1c(=N)c(C(=O)NCCN2CCOCC2)cc2c(=O)n3cccc(C)c3nc21 | inactive

Row | Structure (SMILES) | Potency
53 | CCN(Cc1ccncc1)C(=S)Nc1ccccc1C | inactive
54 | COc1cccc(Nc2nc(N)c([N+](=O)[O-])c(NCc3ccccc3)n2)c1 | 31.6 µM (active)
55 | Cc1ccc(-c2nc3cc(Br)cnc3nc2-c2ccc(C)cc2)cc1 | inactive
56 | N=c1n(Cc2ccc(Cl)cc2)c2ccccc2n1CC(O)COc1ccccc1 (configuration not stated) | 35.5 µM (active)
57 | Cn1c2ccccc2c(=O)c2cc(NCCCN3CCOCC3)ccc21 | inactive
58 | CC(C)c1cccc(C(C)C)c1N=C(S)Nc1cccc(Cl)c1 | inactive
59 | COc1ccc(C2C=C(c3ccccc3)Nc3nc(NS(=O)(=O)c4ccc(C)cc4)nn32)cc1 (configuration not stated) | inactive
60 | Cc1ccc2oc3c(c(=O)c2c1)C(c1ccc(O)cc1)N(CCCN(C)C)C3=O (configuration not stated) | inactive
61 | Cc1ccc(C2=CC(c3c(F)cccc3Cl)n3ncnc3N2)cc1C (configuration not stated) | inactive
62 | c1cc2cc(CNc3nc(NCC4CC4)nc4ccsc34)ccc2o1 | 25.1 µM (active)
63 | Cc1cc(C(=O)N2CCN(C(=O)c3ccco3)CC2)ccc1[N+](=O)[O-] | inactive
64 | Cc1cccc(COC[C@H](CC(C)C)N2CCN(C(=O)c3ccc(C(F)(F)F)cc3)CCC2=O)c1 | 35.5 µM (active)
65 | CCCc1cc(C(=O)Cc2nc3ccccc3s2)c(O)cc1O | inactive
66 | CC(C)C(OC(=O)CN1C(=O)COc2ccccc21)C(=O)NC1CCCCC1 (configuration not stated) | inactive
67 | N#Cc1ccc(OCC(O)CS(=O)(=O)c2ccc(F)cc2)cc1 (configuration not stated) | inactive
68 | CCOCCCn1/c(=N/C(C)=O)c(C#N)cc2c(=O)n3cccc(C)c3nc21 | inactive
69 | O=S(=O)(O)c1ccc(N2N=C(c3ccccc3)CC2c2ccccc2)cc1 (configuration not stated) | inactive
70 | Cc1nn(C)cc1N1C(=O)c2cccc3c(N)ccc(c23)C1=O | inactive
71 | CC[C@@H]1C(c2ccccc2)=NN(c2ccccc2)[C@H]1C(=O)N1CCOC1=O | inactive
72 | OC[C@@H]1[C@@H](c2ccc(Cl)cc2)C(c2cccc(Cl)c2)=NN1c1ccccc1 | inactive
73 | CCc1ccc(C2c3c(-c4cc(C)ccc4O)n[nH]c3C(=O)N2Cc2cccnc2)cc1 (configuration not stated) | 39.8 µM (active)
74 | O=C(OCCN1C(=O)c2cccc3c(N4CCOCC4)ccc(c23)C1=O)c1ccc(Cl)cc1 | inactive
75 | COC(=O)c1scc(C)c1NC(=O)c1ccc(Cl)cc1 | inactive
76 | O=C(NCc1nnc(S)n1-c1cccc(C(F)(F)F)c1)c1ccc(S(=O)(=O)N2CCCCC2)cc1 | inactive
77 | Cc1ccc(SSc2cc(C)ccc2N)c(N)c1 | 17.8 µM (active)
78 | CO/C(O)=C1\C(C)=NC2=C(C(=O)CC(C)(C)C2)C1c1cnn(C)c1C (configuration not stated) | inactive

Row | Structure (SMILES) | Potency
79 | O=C(Nc1ccccc1)N(C1=NCCC1)c1ccccc1 | inactive
80 | O=C(NC1CCCCC1)Sc1ccc(Cl)cc1 | 35.5 µM (active)
81 | Cc1ccc(SCc2nn(C)c(Cl)c2C=O)cc1 | inactive
82 | O=C(O)c1ccc(CNCc2ccccc2F)cc1 | inactive
83 | Cc1ccc2oc(C(=O)NCC(c3ccc(Cl)cc3)N3CCOCC3)c(C)c2c1 (configuration not stated) | 39.8 µM (active)
84 | COC(=O)c1ccc(COc2ccc(C(C)(C)C)cc2)o1 | inactive
85 | O=C(C[C@H]1C[C@H](C(=O)N2CCOCC2)[C@@]2(CCC3CCCC3)c3[nH]c4cc(-c5ccco5)ccc4c3CCN2C1=O)NCCN1CCOCC1 | 35.5 µM (active)
86 | C#Cc1ccc(CN2CCC(Oc3cc(C(=O)NC4CC4)ccc3OC)CC2)cc1 | inactive
87 | CN1CCN(C2Cc3ccccc3Sc3cc(C(F)(F)F)ccc32)CC1 (configuration not stated) | 39.8 µM (active)
88 | COc1ccc(-c2cc(C(F)(F)F)n3nc(C(=O)NCCCN4CCOCC4)cc3n2)cc1 | inactive
89 | CCCCCCSc1ccc(-c2nc3cnccn3c2NCCCC)cc1 | inactive
90 | C=CCC1=C/C(=C\c2c(N)n3nc(CC(=O)N4CCCC4)sc3nc2=O)C=C(OC)C1=O | inactive
91 | O=C(NC(c1ccc(F)cc1)c1ccc2ccccc2n1)C1CCN(CCOc2ccc(Cl)cc2Cl)CC1 (configuration not stated) | 22.4 µM (active)
92 | O=C(NC1CCCCCC1)c1cc2c(=O)n3ccccc3nc2s1 | inactive
93 | Cc1ccc(Cl)c(NC(=O)CSc2nnc(O)n2C2CC2)c1Cl | inactive
94 | CCOC(=O)c1cc2c(=Cc3ccc(N(C)C)cc3)c3ccccc3n2[n+]1C | 13.4 µM (active)
95 | Cc1ccc2nc(-c3ccncc3)c(NC3CCCCC3)n2c1 | inactive
96 | COc1ccc(OC)c(Nc2nc(-c3ccncc3)nc3ccccc23)c1 | inactive
97 | Cc1cccc(C)c1NC(=O)Cn1nnc(-c2ccc(N3CCOCC3)cc2)n1 | 39.8 µM (active)
98 | Nc1c(C(=O)Nc2cccc(Cl)c2Cl)sc2nc(-c3cccnc3)ccc12 | inactive
99 | Cc1ccc(-c2ncns2)cc1 | inactive
100 | CCn1cc(C(=O)OCC(=O)Nc2ccc(C)c(Cl)c2)c(=O)c2ccc(C)nc21 | inactive
101 | CCCCCn1cc[n+](-c2nc3ccccc3nc2[N-]S(=O)(=O)c2ccccc2)c1 | inactive
102 | COC(=O)COc1cccc2c(=O)n(CC(=O)N3CCCCC3)ccc12 | inactive
